Results on five molecules are retold here after PubChem BioAssay.

Several values for one entry are separate records, joined by “and”; a condition that tells them apart may be missing. Equal entries are not always repeated. For some of these results: Results with a measured potency or affinity are listed apart. Activity calls are given as the source filed them. Unless noted, no stated cut-off is given here; in the data, active means parasite load remaining mostly below about 12% (no sharp cut-off); inactive means mostly above about 10%.

Experiment [1] is described as follows: blockers of polyQ-driven CASP3 activation – cell-based (AID 1583). Particulars: polyglutamine-induced caspase-3 activation, cell assay; stronger effect = higher value;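 tested at 10 µM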.
Experiment [2] in a line: yeast 75Q aggregation reduction – 75Q-TubU reporter (AID 1593). The settings on record: Yeast 75Q polyglutamine aggregation reporter.
Experiment [3] can be described thus: restoration of touch response, mutant HTT neurons – whole organism, C. elegans mechanosensory neurons, N-terminal huntingtin (AID 1599). Particulars: C. elegans polyQ-huntingtin mechanosensory neurons, stronger effect = higher value.
Experiment [4] is described as follows: blockers of cytochrome c efflux from mitochondria – biochemical, purified mitochondria (AID 1603).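 Further: mouse liver mitochondria challenged with calcium chloride; signal normalized to the plate average as 100%.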 Particulars: stronger effect = lower value.
Experiment [5] in a line: polyglutamine aggregate formation blockers (AID 1604). The settings on record: polyglutamine-induced protein aggregation inhibition assay; stronger effect = higher value; tested at 2.5 µM.
Experiment [6] can be described thus: glutamate transport activators, MN-1 cells, MN-1 cell line (AID 1612).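 Further: tested at 1 µM final; 0% = mean of DMSO vehicle wells on each plate; positive means more glutamate uptake than control and negative means less.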 Particulars: MN-1 motor neuron cells, stronger effect = higher value.
Experiment [7] is described as follows: GFP-Q80 aggregate reduction, neuronal-like cells, cell-based, NGF-treated PC12, GFPQ80 (AID 1614).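 Further: lower means fewer inclusions and 0 means no inclusions at all.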 Particulars: PC12 NGF-treated GFP-polyQ80 inclusion reduction.
Experiment [8] can be described thus: 75Q-TubH aggregate inhibition, S. cerevisiae, yeast (AID 1616). The settings on record: S. cerevisiae 75Q-TubH polyglutamine aggregation suppression; stronger effect = higher value.
Experiment [9] in a line: P. berghei load reduction in hepatocytes – cell-based, HepG2, luciferase luminescence, HepG2 viability, primary screen (AID 624349).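 Further: 100% = mean of DMSO negative control wells on the same plate.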 The settings on record: P. berghei liver stage in HepG2, luciferase luminescence, concentration not given here; parasite load remaining: stronger effect = lower value; viability: measured here: HepG2 viability without parasites.
A short description of experiment [10]: EMT-state selective cytotoxicity in co-culture – imaging, PC-3E GFP, TEM4-18 mCherry, primary screen (AID 1345086;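 active means compounds killing one labelled cell type while sparing the other, by normalised counts and ratio limits, not self-fluorescent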;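 on all read-outs here: cells exposed to compound for 72 h before imaging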;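 on red/green cell ratio (normalised): normalised mesenchymal count divided by normalised epithelial count so high means epithelial killing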). The settings on record: PC-3E GFP / TEM4-18 mCherry co-culture, imaging cell counts, at 1 µM; for red/green cell ratio (normalised): actives lie on both sides, counts scaled to control wells, 1 = unselective.
Experiment [11] can be described thus: viability loss with induced miR-34 in A549 – imaging, A549 dox-inducible miR-34, nuclei and caspase counts, primary screen (AID 1347080;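 active means compounds whose cell count with miR-34 switched on is under 0.7 times the count with it off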). The settings on record: A549 miR-34 inducible, Hoechst nuclei count, 48 h.
Setting [12] is: measured here: epithelial PC-3E GFP cell survival.
[13] abbreviates: measured here: mesenchymal TEM4-18 mCherry cell survival.
Setting [14] is: stronger effect = lower value, cell number ratio, induced over uninduced.
[15] abbreviates: measured here: relative caspase fold change +Dox/-Dox.
Setting [16] is: measured here: total cells with miR-34 induction, stronger effect = lower value.
Where [17] appears, read: measured here: total cells without miR-34 induction.

Turning to `C[C@]12CCC3c4ccc(O)cc4CCC3C1C[C@@H](O)[C@@H]2O` (stereo not given in full), the inhibition in experiment [1] is -10.9%. Also, the score in [2] came out at 0.64. This molecule had a rescue above control in [3] of 0.35. Further, the cytochrome c release ratio in experiment [4] was 0.85. The inhibition of aggregation in experiment [5] was 84.5%. Moreover, the glutamate uptake change in experiment [6] was -5.15%. The same molecule came in with an inclusion score in experiment [7] of 2. The aggregation suppression score in experiment [8] was determined as 0.718. Further, in [9], the parasite load remaining was 84.5% (inactive) and 67.1% (inactive). Further, the viability in experiment [9] is 72.3% and 96.2%. The red/green cell ratio (normalised) in experiment [10] is 0.95 (inactive). The results for the normalised cell number in [10] (setting [12]) and in experiment [10] (setting [13]) were 1 and 0.95, respectively. Also, the fold change in experiment [11] (setting [14]) was 0.868 (inactive); in experiment [11] (setting [15]), 1.18. For the same molecule, the cell count in experiment [11] (setting [16]) was 11100; in experiment [11] (setting [17]), 12800.

Turning to `CC(=O)O[C@H]1C[C@@]2(C)[C@@H](C[C@@H](O)C3[C@]2(C)CC[C@H]2[C@H](C)[C@H](O)CC[C@]32C)/C1=C(/CCC=C(C)C)C(=O)O` (stereo not given in full), the inhibition in experiment [1] was determined as 8.99%. The molecule further showed a score in experiment [2] of 1.55. Further, the rescue above control in experiment [3] was -0.35. Also, the cytochrome c release ratio in [4] came out at 1.24. In experiment [5], this molecule showed an inhibition of aggregation of 12.1%. Also, in experiment [6], the glutamate uptake change stood at 11.6%. Further, the inclusion score in experiment [7] is 2. In [8], this molecule came in with an aggregation suppression score of 1.1. Also, the parasite load remaining in experiment [9] was 99.6% (inactive) and 102% (inactive). Moreover, the viability in experiment [9] is 71.9% and 91.9%. Moreover, the red/green cell ratio (normalised) in experiment [10] is 1.29 (inactive). For the same molecule, the figures for the normalised cell number in [10] (setting [12]) and in [10] (setting [13]) were 1.06 and 1.36, respectively. Further, the results for the fold change in [11] (setting [14]) and in experiment [11] (setting [15]) were 0.927 (inactive) and 1.7, respectively. Further, the cell count in experiment [11] (setting [16]) amounted to 11800; in experiment [11] (setting [17]) it was 12700.

Regarding `CC(=O)OCC(=O)[C@@]1(O)CCC2C3CCC4=CC(=O)CC[C@]4(C)C3C(=O)C[C@@]21C` (stereo not given in full), the inhibition in experiment [1] is -3.61%. Further, the score in experiment [2] turned out to be 1.04. Also, the rescue above control in [3] was -2.34. For the same molecule, the cytochrome c release ratio in [4] was determined as 0.91. Besides, the inhibition of aggregation in [5] is 69.7%. Further, the glutamate uptake change in experiment [6] was -1.1%. In addition, the inclusion score in experiment [7] was 2. The aggregation suppression score in experiment [8] amounted to 0.738. The parasite load remaining in experiment [9] is 120% (inactive) and 65.9% (inactive). Moreover, in experiment [9], the viability was 67.1% and 90.7%. Also, in [10], the red/green cell ratio (normalised) was 1.08 (inactive). The normalised cell number is 1.08 in [10] (setting [12]) and 1.17 in [10] (setting [13]). For the same molecule, the figures for the fold change in experiment [11] (setting [14]) and in experiment [11] (setting [15]) were 0.911 (inactive) and 0.583, respectively. For the same molecule, the cell count in experiment [11] (setting [16]) amounted to 11400; in experiment [11] (setting [17]), 12500.

Take `O=c1[nH]c(=O)n(C2C[C@@H](O)[C@@H](CO)O2)cc1F` (stereo not given in full): the inhibition in [1] is -9.47%. In experiment [2], the score worked out at 1.23. Besides, the rescue above control in experiment [3] is -12.2. In addition, in experiment [4], the cytochrome c release ratio is 0.97. Further, the inhibition of aggregation in experiment [5] was determined as 28.2%. Moreover, in [6], the glutamate uptake change is 1.59%. In experiment [7], this molecule came in with an inclusion score of 2. Further, in [8], the aggregation suppression score came out at 1.24. In addition, in [9], the parasite load remaining is 79.5% (inactive) and 36% (inactive). Further, in experiment [9], the viability is 108%. The red/green cell ratio (normalised) in experiment [10] was 0.79 (inactive). Further, the normalised cell number was found to be 0.79 in experiment [10] (setting [12]) and 0.62 in experiment [10] (setting [13]). The figures for the fold change in experiment [11] (setting [14]) and in [11] (setting [15]) were 1.13 (inactive) and 1.5, respectively. The cell count in experiment [11] (setting [16]) worked out at 4220; in experiment [11] (setting [17]) it was 3730.

For the molecule `CC(=O)OCC(=O)[C@@]1(O)[C@H](OC(C)=O)CC2C3CCC4=CC(=O)C=C[C@]4(C)[C@@]3(F)[C@@H](O)C[C@@]21C` (stereo not given in full), in experiment [1], the inhibition was -24%. Moreover, in experiment [2], the score was determined as 1.15. Further, the rescue above control in experiment [3] is 19.5. The cytochrome c release ratio in experiment [4] is 1.31. The molecule further displayed an inhibition of aggregation in experiment [5] of 89.7%. Also, the glutamate uptake change in experiment [6] is 9.09%. In addition, the inclusion score in experiment [7] stood at 2.5. In [8], this molecule came in with an aggregation suppression score of 0.805. In addition, the parasite load remaining in experiment [9] is 160% (inactive) and 64.8% (inactive). For the same molecule, in [9], the viability is 67.1% and 85.5%. For the same molecule, the red/green cell ratio (normalised) in experiment [10] is 1.19 (inactive). The normalised cell number in experiment [10] (setting [12]) turned out to be 0.98; in experiment [10] (setting [13]), 1.17. Besides, the fold change in experiment [11] (setting [14]) is 0.86 (inactive); in experiment [11] (setting [15]), 3.23. For the same molecule, the cell count in [11] (setting [16]) worked out at 7630; in experiment [11] (setting [17]), 8870.
